Measured values as given in PubChem BioAssay (EPA / NIEHS).
Several values for one entry are separate records, joined by “and”; a condition that tells them apart may be missing. Identical values can stand only once. Inconclusive results are not listed. Some compounds were tested as several samples or in several runs, with calls that do not always agree. Activity calls are given as the source filed them. How the source made its calls: active means hit-call score of the fitted dose curve at least 0.9, where 1 is the maximum; inconclusive means response in the unintended direction; inactive means score below 0.9.

target: Cellular tumor antigen p53 (Homo sapiens) (UniProt P04637); experiment: TOX21_p53_BLA_p2_ratio: Tox21 HCT-116 p53 Agonism Beta-lactamase Assay, Ratio, Phase 2 (AID 2283592)
Sequence (P04637 whole entry, looked up, the tested form may be a part): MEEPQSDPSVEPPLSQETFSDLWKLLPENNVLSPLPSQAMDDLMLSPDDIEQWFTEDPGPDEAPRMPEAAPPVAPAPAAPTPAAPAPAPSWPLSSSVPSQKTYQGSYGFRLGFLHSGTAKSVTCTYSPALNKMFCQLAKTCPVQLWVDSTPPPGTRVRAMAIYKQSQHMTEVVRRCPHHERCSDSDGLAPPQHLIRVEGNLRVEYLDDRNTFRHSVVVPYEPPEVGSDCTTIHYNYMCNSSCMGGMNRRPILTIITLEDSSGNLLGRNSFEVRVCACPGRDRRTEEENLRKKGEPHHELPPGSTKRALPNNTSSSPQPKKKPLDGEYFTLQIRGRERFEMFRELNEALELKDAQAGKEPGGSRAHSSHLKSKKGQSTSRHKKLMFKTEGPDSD
Source text: TOX21_p53_BLA_p2 is a cell-based, single-readout assay that uses HCT116, a human intestinal cell line, […] in a 1536-well plate.TOX21_p53_BLA_p2_ratio is an assay readout measuring reporter gene via receptor activity and designed using inducible reporter (beta lactamase induction) detected with GAL4 b-lactamase reporter gene. The signal is derived from the ratio of cleaved (ch2) to uncleaved (ch1) reporter gene substrate used as the measure of target activity.Data from the assay component TOX21_p53_BLA_p2_ratio was analyzed into 1 assay endpoint. This assay endpoint, TOX21_p53_BLA_p2_ratio, was analyzed in the positive analysis fitting direction relative to DMSO as the negative control and baseline of activity. Using a type of inducible reporter, gain-of-signal activity can be used to understand changes in the reporter gene as they relate to the gene TP53. Furthermore, this assay endpoint can be referred to as a primary readout, because this assay has produced multiple assay endpoints and this ratio serves a reporter gene function to understand target activity. To generalize the intended target to other relatable targets, this assay endpoint is annotated to the DNA binding intended target family, where the subfamily is tumor suppressor.
Thawing Method: Place 14 mL of pre-warmed thaw medium into a 15 mL of conical tub. Remove the vial of cells to be thawed from liquid nitrogen and thaw rapidly by placing at 37C in a water bath with gentle agitation for 1-2 minutes. Decontaminate the vial by wiping with 70% ethanol before opening in a biological safety cabinet. Transfer the vial contents drop-wise into 14 mL of thaw medium in a sterile 15-mL conical tub. Centrifuge cells at 900 rpm for 4 minutes and resuspend in thaw medium. Transfer contents to the T75 tissue culture flask containing Thaw Medium and place flask in a humidified 37C/5% CO2 incubator. Switch to growth medium at first passage.Propagation Method: Aspirate medium, rinse once in DPBS, add 0.25% Trypsin/EDTA and swirl to coat the cell evenly. Add an equal volume of Growth Medium to inactivate Trypsin after 2-3 minutes incubation at 37C. Centrifuge cells at 900 rpm for 4 minutes and resuspend in growth medium. Cell should be passage or fed at least twice a week.Assay Protocol: Harvest cells from culture in growth medium and resuspend in assay medium. 2.2 Dispense 4000 cells/5 uL/well into 1536-well black/clear bottom plates using a Multidrop dispenser. After the cells were incubated at 37C for 5 hours, 23 nL of compounds dissolved in DMSO were transferred to the assay plate by a PinTool resulting in a 217-fold dilution. Incubate the plates for 16 hours at 37C, 5% CO2. Add 1 uL of 6X LiveBLAzer FRET B/G (CCF4-AM) Substrate Mixture to each well using a BioRAPTR dispenser and incubate the plates at room temperature for 2 hours. Measure fluorescence intensity at 460 and 530 nm emission and 405 nm excitation by an Envision detector. Data is expressed as the ratio of 460nm/530nm emissions. Add 4 uL of Cell-titer Glo to each well using BioRAPTR and incubate the plates at room temperature for 2 hours. Measure fluorescence intensity by a VewLux plate reader.

Structure (SMILES) | outcome | AC50
CC(=O)c1cccnc1 | inactive | –
O=S1(=O)CC=CC1 | inactive | –
CN(C)c1ccc(C=O)cc1 | inactive | –
CC(=O)Oc1c(C)c(C)c2c(c1C)CC[C@@](C)(CCC[C@H](C)CCC[C@H](C)CCCC(C)C)O2 | inactive | –
ClCCOCCOCCCl | inactive | –
CCC(C)(C)C1CCC(OC)CC1 (stereo not given) | inactive | –
CC(=O)OC/C=C(C)/C=C/C=C(C)/C=C/C1=C(C)CCCC1(C)C | inactive | –
CCOc1ccc(NC(C)=O)cc1 | inactive | –
Nc1ccn([C@H]2CC[C@@H](CO)O2)c(=O)n1 | inactive | –
CCCCC(CC)COC(=O)COc1ccc(Cl)cc1C (stereo not given) | inactive | –
Cc1ccncc1 | inactive | –
O=S(=O)(O)c1cc(O)c(O)c(S(=O)(=O)O)c1 | inactive | –
CCC(C)C1CCCCC1=O (stereo not given) | inactive | –
CC12CCC(C1)C(C)(C)C2O (stereo not given) | inactive | –
CC(C)COC(=O)c1ccccc1 | inactive | –
CCCCCCCCCCCCS | inactive | –
CCCCCCCC1CCCC1=O (stereo not given) | inactive | –
CC(C)(C)c1cccc(O)c1 | inactive | –
CC/C=C\CCOC(C)OCC (stereo not given) | inactive | –

Structure (SMILES) | outcome | AC50
c1ccc(Cc2ccccc2)cc1 | inactive | –
CCOC(=O)CCCCCCCCC(=O)OCC | inactive | –
CC(=O)CC(C)(C)C1CCCCC1 | inactive | –
CCCCCCCCCCCCN1CCOCC1 | inactive | –
O=C(O)C1=NN(c2ccc(S(=O)(=O)O)cc2)C(=O)C1 | inactive | –
CCCCCCCCCC(=O)OCC | inactive | –
CC(C)(C)C1CCC(O)CC1 (stereo not given) | inactive | –
C[C@]12CC[C@@H]3c4ccc(O)cc4CC[C@H]3[C@@H]1CC[C@@H]2O | inactive | 29 µM (active) and 16.7 µM (active)
CCCCN(CCCC)CCCCCCN(CCCC)CCCC | inactive | –
CC(=O)c1ccc(O)cc1 | inactive | –
C=CC(C)(CCC=C(C)C)OC(=O)CC (stereo not given) | inactive | –
CC/C=C\CCOC(=O)C(C)C | inactive | –
CC(=O)c1ccc2ccccc2c1 | inactive | –
C#C[C@]1(O)CC[C@H]2[C@@H]3CCc4cc(O)ccc4[C@H]3CC[C@@]21C | – | 9 µM (active) and 6.58 µM (active) and 7.36 µM (active)
NCCCOCCOCCOCCCN | inactive | –
N=C1N=C(N)c2ccccc21 | – | 28.4 µM (active)
OC[C@H]1O[C@@H](O[C@H]2[C@H](O)[C@@H](O)[C@H](O)O[C@@H]2CO)[C@H](O)[C@@H](O)[C@H]1O | inactive | –
CCCCCCCCCCCCCCCCCC(=O)OCCCCCCCCCCCCCC(C)C | inactive | –
NCCN1CCNCC1 | inactive | 0.000307 µM (active)
